Source: PubChem BioAssay (EPA / NIEHS)
The source made the active and inactive calls. How the source made its calls: active means hit-call score of the fitted dose curve at least 0.9, where 1 is the maximum; inactive means score below 0.9.

read-out: Cyclin D2 (CCND2), CCND2 (gene 894); experiment: LTEA_HepaRG_CCND2: Life Technologies and Expression Analysis (LTEA) Assay for Cyclin D2 (CCND2) using HepaRG (AID 2283449); conditions: mRNA level, 48 h; actives raise or lower the signal;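 further: CCND2 transcript measured by TaqMan qRT-PCR and normalised to three housekeeping genes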
Outline: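 Chemicals in 0.5% DMSO, eight half-log concentrations from 100 uM top, were applied in duplicate for 48 h to human HepaRG cells in serum-free induction medium. CCND2 mRNA by TaqMan qRT-PCR, normalised to ACTB/GAPDH/POLR2A; bidirectional fit versus DMSO.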

outcome, inactive:
CC(C)=CCC/C(C)=C\CO
CC[C@H]1OC(=O)[C@H](C)[C@@H](O[C@H]2C[C@@](C)(OC)[C@@H](O)[C@H](C)O2)[C@H](C)[C@@H](O[C@@H]2O[C@H](C)C[C@H](N(C)C)[C@H]2O)[C@](C)(O)C[C@@H](C)C(=O)[C@H](C)[C@@H](O)[C@]1(C)O
O=C1CCC(N2C(=O)c3ccccc3C2=O)C(=O)N1 (stereo not drawn)
C=CCCCCCCCCC(=O)O
CCNc1ccccc1
CCC(C)(C)C(=O)O[C@H]1C[C@@H](C)C=C2C=C[C@H](C)[C@H](CC[C@@H]3C[C@@H](O)CC(=O)O3)[C@H]21
CCCCC(CC)COC(=O)c1ccc(C(=O)OCC(CC)CCCC)cc1 (stereo not drawn)
CC(C)=CCC/C(C)=C/CO
Cc1ccc(O)cc1
CC(=O)c1ccc2c(c1)[C@H](NC(=O)c1ccc(F)cc1)[C@@H](O)C(C)(C)O2
Cc1c(-c2cccnc2)c2ccccc2n1CCCCC(=O)O
NC(=O)NO
CC[C@H](C)C(=O)O[C@H]1C[C@@H](C)C=C2C=C[C@H](C)[C@H](CC[C@@H]3C[C@@H](O)CC(=O)O3)[C@H]21

read-out: Cyclin Dependent Kinase Inhibitor 1A (CDKN1A), CDKN1A (gene 1026); experiment: LTEA_HepaRG_CDKN1A: Life Technologies and Expression Analysis (LTEA) Assay for Cyclin Dependent Kinase Inhibitor 1A (CDKN1A) using HepaRG (AID 2283450); conditions: mRNA level, 48 h; actives raise or lower the signal
Outline: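 Read-out is CDKN1A mRNA by TaqMan qRT-PCR, normalized to three housekeeping genes and fitted in both directions against the DMSO baseline. Human HepaRG cells were treated 48 h with test chemicals up to 100 uM in half-log steps, 0.5% DMSO.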

outcome, inactive:
CC(C)=CCC/C(C)=C\CO
Oc1ccc2c(c1)-c1ccccc1C2
CCOCCOCCOCCO
On1ccccc1=S
CC[C@H]1OC(=O)[C@H](C)[C@@H](O[C@H]2C[C@@](C)(OC)[C@@H](O)[C@H](C)O2)[C@H](C)[C@@H](O[C@@H]2O[C@H](C)C[C@H](N(C)C)[C@H]2O)[C@](C)(O)C[C@@H](C)C(=O)[C@H](C)[C@@H](O)[C@]1(C)O
O=C1CCC(N2C(=O)c3ccccc3C2=O)C(=O)N1 (stereo not drawn)
CC(C)=CCCC(C)CCO (stereo not drawn)
Cc1ccc(S(=O)(=O)O)cc1C
CCCCCCCCCCCCc1ccccc1
O=C(O)CC(O)C(=O)O (stereo not drawn)
C=CCCCCCCCCC(=O)O
CCOCCO
CCNc1ccccc1
CCC(C)(C)C(=O)O[C@H]1C[C@@H](C)C=C2C=C[C@H](C)[C@H](CC[C@@H]3C[C@@H](O)CC(=O)O3)[C@H]21
CCCCC(CC)COC(=O)c1ccc(C(=O)OCC(CC)CCCC)cc1 (stereo not drawn)
CCN(C(=O)c1cc(C)cc(OC[C@H](C)Nc2ccncc2)c1)C(C)C
CC(C)=CCC/C(C)=C/CO
Cc1ccc(O)cc1
CN(C)c1ccc(N=NS(=O)(=O)O)cc1
Cc1[nH]cnc1C[C@H]1CCc2c(C)c3ccccc3n2C1=O
COC(=O)c1ccccc1O
COC(=O)c1c(Cl)c(Cl)c(C(=O)OC)c(Cl)c1Cl
CC(C)=CCCC(C)=CC=O
CC(=O)c1ccc2c(c1)[C@H](NC(=O)c1ccc(F)cc1)[C@@H](O)C(C)(C)O2
COc1cccc(-c2ccc(/C=C\CN3CCCCCC3)cc2Cl)c1
COC(=O)CC(=O)OC
Cc1c(-c2cccnc2)c2ccccc2n1CCCCC(=O)O
NC(=O)NO
CC[C@H](C)C(=O)O[C@H]1C[C@@H](C)C=C2C=C[C@H](C)[C@H](CC[C@@H]3C[C@@H](O)CC(=O)O3)[C@H]21

AC50, active:
CCc1cc(SCc2sc(-c3ccc(C(F)(F)F)cc3)nc2CN2CCN(c3ccc(OC)cc3)CC2)ccc1OCC(=O)O 85.4 µM
